About 83,000 compounds went through this panel and 20% of them were active in at least one assay; those are over-represented in the sample as a whole.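 How to read the values: 0–100, growth inhibition (40 = 60% inhibited); 0, no net growth; -100 to 0, cell death (-40 = 40% of starting cells died; -100 = all dead).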 Values without a mark were called inactive. Activity calls are given as the source filed them. The calls were made as follows: active = growth percent below 10; inactive = the rest.

In one assay the test system is U251 CNS. Nature of the assay: NCI-60 one-dose screen, 48 h (100 = growth as untreated, 0 = no growth, -100 = all killed). Particulars: 10 µM.
For the compound `COc1cc(Cl)cc(-c2nn(-c3cccc(NC(=O)Nc4ccc(Cl)c(Cl)c4)c3)cc2-c2ccncc2)c1`, the growth is 3.01% (active).
In the case of `COc1cc2cc3c(nc2cc1OC)CCN3Cc1ccc(NC(=O)c2ccc(Cl)c(C(F)(F)F)c2)cc1`, the growth was 84.6%.
On to `CCOC(=O)N1C/C(=C/c2ccc(Cl)cc2)C(=O)/C(=C/c2ccc(Cl)cc2)C1`, for which the growth was 12.1%.
For the compound `c1ccc(CSc2nnc3c4c5c(sc4nc(-c4cccnc4)n23)CCCCCC5)cc1`, the growth was 16.8%.
`Cc1cc2ccccc2nc1-c1ccccc1F`: the growth was 91.1%.
As to `COc1ccc(S(=O)(=O)Nc2c(/C=C\c3cc(OC)c(OC)c(OC)c3)ccc(OC)c2O)cc1`, the growth was 6.01% (active).
For the compound `N=C(N)c1ccc(-c2ccc(-c3cccs3)s2)s1`, the growth is -85.9% (active).
`CSc1cc(SC)ncn1`: the growth was 108%.
As for `Cn1c(C(N)=O)cc2c1-c1nc(Nc3ccccc3)ncc1CCC2`, the growth is 26.9%.
The same measure, in the same setting: then `CCOC(=O)N/N=C\C(C)=N\NC(=O)OCC`, with 92.7%; and `Nc1cc2c(cc1Cl)-c1ccc([N+](=O)[O-])cc1/C2=N\O`, with 67.7%.
Still for that read-out and setting: then `Cc1cccc(C)c1NC(=O)c1sc2nc3c(cc2c1N)C(=O)CCC3`, with 85.6%.
Consider `Cc1cc(C)c(CCc2cc(C)c(C)cc2C)cc1C`, for which the growth was 93.9%.
The same measure, in the same setting: the value for `CCN1CCC(CCOC)(CN2c3ccccc3Sc3ccc(Cl)cc32)C1` (stereo not drawn) was 40.5%.
With `COc1ccc(OC)c(/C=C/c2nc(SCc3ccccc3)n(-c3ccc(Cl)cc3)n2)c1`, the growth is 38.7%.
Consider `CN1CCC(CNc2cc(C3(C(=O)Nc4cc(C(=O)Nc5ccc(Cl)c(C(F)(F)F)c5)ccc4F)CC3)ncn2)CC1`, for which the growth is -37.5% (active).
With `Cc1ccc(NC(=O)NC2CCCCC2)cc1`, the growth was 99.7%.
As to `CC1CN(Cc2ccccc2)C(=O)NC1=O` (stereo not drawn), the growth is 108%.
As for `COc1cc(Cc2cc(-c3ccc(Cl)cc3)n[nH]c2=O)ccc1O`, the growth was 108%.
`CN(C)CCNC(=O)c1cccn2c(=O)c3cc4ccccc4cc3nc12`: the growth is -11.1% (active).
Regarding `CC(=O)CSC(C)=O`, the growth is 98%.
As to `c1ccc(C(NC2CC3CCC2C3)c2ccccc2)cc1` (stereo not drawn), the growth was 91.9%.
On to `CC(C)=CCc1cc(O)cc2c1OC(C=C(C)C)C1=C2C(=O)C2=C(C1=O)S(=O)(=O)CCN2` (stereo not drawn), for which the growth was -14.3% (active).
Turning to `COc1cc2c(cc1OCCCN1CCN(c3ncnc4ccccc34)CC1)N=CC1CCCN1C2=O` (stereo not drawn), the growth was 1.3% (active).
With `Cc1cccc(Cl)c1NC(=O)c1ccc2nc(NC(=O)NC3CCN(C)CC3)sc2c1`, the growth was 80.5%.
As to `CCOC(=O)c1ccc(NC(=O)Nc2ncc(Cl)cc2Cl)cc1`, the growth is 99.2%.
On to `COc1cc(-c2nc(-c3nnc(-c4ccccc4Cl)o3)c3ccccn23)cc(OC)c1OC`, for which the growth is 96.9%.
`Nc1nc(N)c(NC(=O)CNc2ccc(C(=O)O)cc2)c(N)n1`: the growth was 105%.
With `COc1cc(-c2cc(C(=O)N3CCN(C(=O)c4ccccc4NCc4cccs4)CC3)nc3cc(-c4ccccc4)nn23)cc(OC)c1OC`, the growth was 72.1%.
On the same count and under the same terms, then `COc1ccc(NC(=O)CSc2nc3ccccc3c(=O)n2CCc2ccccc2)cc1`, with 71.4%; and `COc1ccc(-c2nc3sc(C4CC4)nn3c2/C=C2/C(=O)Nc3ccc(OC)cc32)cc1`, with 72.8%.
With `O=C(Nc1cccc(Br)c1)c1cc(=O)[nH]c2ccccc12`, the growth is 91.5%.
For the compound `FC(F)(F)c1ccc2nc(-c3nc(-c4ccccc4)n4ccccc34)[nH]c2c1`, the growth was 59.5%.
The same measure, in the same setting: the value for `Cc1cc(N(CCCNc2ccnc3cc(Cl)ccc23)Cc2cccs2)nc(Cl)n1` was 40%; that for `O=C1C(c2ccccc2)C2C=CC(C2)N1O` (stereo not drawn) was 109%; that for `CN1c2ccccc2[C@]2(Cc3ccccc3)Cc3ccccc3N[C@H]12` was 106%.
As for `CC1(C)CCC(=NNC(N)=S)CC1`, the growth was 105%.
Take `N=C(N)c1ccc(-c2ccc(-c3ccccc3)o2)nc1`: the growth was 83.6%.
For the compound `O=c1[nH]c(-c2ccc(Cl)cc2)nc2sc3c(c12)CCCC3`, the growth is 54.3%.

A further assay concerns PC-3 prostate. The assay is described as above. Particulars: 10 µM.
As to `COc1cc(Cl)cc(-c2nn(-c3cccc(NC(=O)Nc4ccc(Cl)c(Cl)c4)c3)cc2-c2ccncc2)c1`, the growth is -5.03% (active).
For `COc1cc2cc3c(nc2cc1OC)CCN3Cc1ccc(NC(=O)c2ccc(Cl)c(C(F)(F)F)c2)cc1`, the growth was 69.6%.
`CCOC(=O)N1C/C(=C/c2ccc(Cl)cc2)C(=O)/C(=C/c2ccc(Cl)cc2)C1`: the growth is 49.4%.
As to `c1ccc(CSc2nnc3c4c5c(sc4nc(-c4cccnc4)n23)CCCCCC5)cc1`, the growth is 9.01% (active).
As for `Cc1cc2ccccc2nc1-c1ccccc1F`, the growth is 94.3%.
Consider `COc1ccc(S(=O)(=O)Nc2c(/C=C\c3cc(OC)c(OC)c(OC)c3)ccc(OC)c2O)cc1`, for which the growth was 30.5%.
On to `N=C(N)c1ccc(-c2ccc(-c3cccs3)s2)s1`, for which the growth is 5.1% (active).
The same measure, in the same setting: the value for `CSc1cc(SC)ncn1` was 91%; that for `Cn1c(C(N)=O)cc2c1-c1nc(Nc3ccccc3)ncc1CCC2` was 59.5%; that for `CCOC(=O)N/N=C\C(C)=N\NC(=O)OCC` was 93%.
With `Nc1cc2c(cc1Cl)-c1ccc([N+](=O)[O-])cc1/C2=N\O`, the growth is 52%.
For the compound `Cc1cccc(C)c1NC(=O)c1sc2nc3c(cc2c1N)C(=O)CCC3`, the growth is 70.2%.
Regarding `Cc1cc(C)c(CCc2cc(C)c(C)cc2C)cc1C`, the growth was 106%.
In the case of `CCN1CCC(CCOC)(CN2c3ccccc3Sc3ccc(Cl)cc32)C1` (stereo not drawn), the growth was 35.7%.
Same read-out and setting: then `COc1ccc(OC)c(/C=C/c2nc(SCc3ccccc3)n(-c3ccc(Cl)cc3)n2)c1`, with 35.6%; and `CN1CCC(CNc2cc(C3(C(=O)Nc4cc(C(=O)Nc5ccc(Cl)c(C(F)(F)F)c5)ccc4F)CC3)ncn2)CC1`, with -23% (active).
Still for that read-out and setting: then `Cc1ccc(NC(=O)NC2CCCCC2)cc1`, with 104%; and `CC1CN(Cc2ccccc2)C(=O)NC1=O` (stereo not drawn), with 92.7%; and `COc1cc(Cc2cc(-c3ccc(Cl)cc3)n[nH]c2=O)ccc1O`, with 105%.
For `CN(C)CCNC(=O)c1cccn2c(=O)c3cc4ccccc4cc3nc12`, the growth is -16.6% (active).
Turning to `CC(=O)CSC(C)=O`, the growth was 86.6%.
Take `c1ccc(C(NC2CC3CCC2C3)c2ccccc2)cc1` (stereo not drawn): the growth was 97.2%.
In the case of `CC(C)=CCc1cc(O)cc2c1OC(C=C(C)C)C1=C2C(=O)C2=C(C1=O)S(=O)(=O)CCN2` (stereo not drawn), the growth is 6.32% (active).
In the case of `COc1cc2c(cc1OCCCN1CCN(c3ncnc4ccccc34)CC1)N=CC1CCCN1C2=O` (stereo not drawn), the growth was -53% (active).
Consider `Cc1cccc(Cl)c1NC(=O)c1ccc2nc(NC(=O)NC3CCN(C)CC3)sc2c1`, for which the growth is 69.7%.
Same read-out and setting: then `CCOC(=O)c1ccc(NC(=O)Nc2ncc(Cl)cc2Cl)cc1`, with 77%; and `COc1cc(-c2nc(-c3nnc(-c4ccccc4Cl)o3)c3ccccn23)cc(OC)c1OC`, with 74.2%; and `Nc1nc(N)c(NC(=O)CNc2ccc(C(=O)O)cc2)c(N)n1`, with 101%.
On to `COc1cc(-c2cc(C(=O)N3CCN(C(=O)c4ccccc4NCc4cccs4)CC3)nc3cc(-c4ccccc4)nn23)cc(OC)c1OC`, for which the growth is 34%.
Regarding `COc1ccc(NC(=O)CSc2nc3ccccc3c(=O)n2CCc2ccccc2)cc1`, the growth was 106%.
Consider `COc1ccc(-c2nc3sc(C4CC4)nn3c2/C=C2/C(=O)Nc3ccc(OC)cc32)cc1`, for which the growth is 58.1%.
`O=C(Nc1cccc(Br)c1)c1cc(=O)[nH]c2ccccc12`: the growth was 79.2%.
As to `FC(F)(F)c1ccc2nc(-c3nc(-c4ccccc4)n4ccccc34)[nH]c2c1`, the growth was 39.6%.
On the same count and under the same terms, then `Cc1cc(N(CCCNc2ccnc3cc(Cl)ccc23)Cc2cccs2)nc(Cl)n1`, with 40.4%.
Regarding `O=C1C(c2ccccc2)C2C=CC(C2)N1O` (stereo not drawn), the growth is 98.2%.
On to `CN1c2ccccc2[C@]2(Cc3ccccc3)Cc3ccccc3N[C@H]12`, for which the growth is 100%.
Take `CC1(C)CCC(=NNC(N)=S)CC1`: the growth was 109%.
For `N=C(N)c1ccc(-c2ccc(-c3ccccc3)o2)nc1`, the growth is 71.7%.
Consider `O=c1[nH]c(-c2ccc(Cl)cc2)nc2sc3c(c12)CCCC3`, for which the growth is 93.2%.

Values taken from PubChem BioAssay (NCI).
